# PINK1 expr mod = A Quantitative High throughput Screen to Identify Chemical Modulators of PINK1 Expression; AID 624263, 2012; Potency, µM (titrated, usually from 76.6 µM), for inactives: top-dose activation (PINK1 increase), usual class: activators; PINK1 immunofluorescence, high-content cytometry, 24 h; actives 0.2% (n = 410,000); active = well fitted activation curve with a large enough effect; inconclusive = small, poorly fitted or top-dose-only effect; cell line not stated here; note: % of control where 0% means no effect; nearly all actives have a fitted effect of over 65% in size
#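 Cells are seeded, rested 12 hours, then given compound at five concentrations or DMSO for 24 hours. After fixation, blocking and antibody staining, PINK1 amount and mitochondrial localization are scored; CCCP serves as control.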
# Vif-A3F inh = qHTS for Inhibitors of Vif-A3F Interactions: qHTS. AID 602313, 2012. Potency, µM (doses to about 46.1 µM), without a hit: top-dose activity, negative = active. HeLa A3F-eYFP + Vif (tagged APOBEC3F with the HIV-1 protein that degrades it), YFP fluorescence increase. actives 0.2% (n = 390,000); note: % of control where 0% means no effect; nearly all actives have a fitted effect of over 65% in size
#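 Fluorescence increase (Ex 488/Em 500-530) after overnight compound treatment at 37 deg C flags inhibition of Vif-driven A3F-eYFP loss in stable HeLa A3F-eYFP/Vif cells seeded overnight beforehand.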
# Vif-A3G inh = qHTS for Inhibitors of Vif-A3G Interactions: qHTS; DNA dC->dU-editing enzyme APOBEC-3G (Homo sapiens), Q9HC16; HeLa A3G-eYFP + Vif (tagged APOBEC3G with the HIV-1 protein that degrades it), YFP fluorescence, overnight; Potency, µM (highest dose often 46.1 µM), for inactives: at the top dose activity, negative = active, actives largely listed as inhibitors; actives 0.076% (n = 410,000); AID 602310, 2012; note: % is set by controls: 0 for no effect and ±100 for the full control effect; nearly all actives have a fitted effect of over 60% in size
# Target sequence (Q9HC16 whole entry, looked up): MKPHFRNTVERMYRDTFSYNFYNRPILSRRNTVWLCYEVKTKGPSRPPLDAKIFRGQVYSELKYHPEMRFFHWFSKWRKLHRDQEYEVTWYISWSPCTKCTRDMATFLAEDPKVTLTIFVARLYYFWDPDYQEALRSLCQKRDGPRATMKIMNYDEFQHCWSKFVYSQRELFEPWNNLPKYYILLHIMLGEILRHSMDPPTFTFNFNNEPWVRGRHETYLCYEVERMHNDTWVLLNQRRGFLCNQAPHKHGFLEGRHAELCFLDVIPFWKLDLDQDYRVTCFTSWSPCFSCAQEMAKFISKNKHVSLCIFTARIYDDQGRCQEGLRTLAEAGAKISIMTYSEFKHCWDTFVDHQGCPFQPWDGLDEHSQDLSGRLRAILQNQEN
#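 Read-out is eYFP fluorescence (Ex 488/Em 500-530) from Vif-expressing HeLa A3G-eYFP cells; more signal means A3G escaped Vif-mediated degradation. Cells plated overnight, compound pinned in, incubated overnight at 37 deg C.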
# Epigenetic derep = Quantitative High-Throughput Screen for Regulators of Epigenetic Control; murine LDR cells, GFP reporter derepression, 30 h; Potency, µM (doses to about 53.9 µM), for inactives: at the top dose GFP activation, hits mostly activators; actives 0.2% (n = 280,000); note: % of control where 0% means no effect; nearly all actives have a fitted effect of over 60% in size
#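 Murine LDR cells bearing a silenced CMV-driven GFP reporter were exposed to compound for 30 h at 37 C. After PBS washes, GFP-positive cells (20-120 um objects) counted by laser-scanning microplate cytometry.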
# Active calls of the source: *; ? = inconclusive; nt = not tested or not shown. Rows were chosen to be rich in hits. Some 0.51% of all compounds tested hit in one or more screens of this group. Unless noted, calls come from the whole dose curve; as a rule, active = well fitted curve in the direction sought with a large enough effect; inconclusive = small, poorly fitted or top-dose-only effect, or another doubt; inactive = no such curve, though single readings can be large; an effect the other way counts as inactive or inconclusive. Potency is the fitted concentration of half-maximal effect.
SMILES,PINK1 expr mod,Vif-A3F inh,Vif-A3G inh,Epigenetic derep
O=C1/C(=C/c2ccc3c(c2)OCO3)SC(=S)N1CCC(=O)N(CCO)c1ccccc1,6.5%,22.4µM*,-16.3%,nt
CCCc1nc2ccc(Br)cc2c(=O)n1-c1ccc([N+](=O)[O-])c(C(F)(F)F)c1,14.1µM*,-6.2%,-13.0%,-0.9%
Cc1cc(O)c2c(c1)C(=O)C13C(=C2O)C(=O)[C@H]2[C@@H](O)[C@@H]1[C@H]1[C@H](O)[C@@H]3C(=O)C3=C(O)c4c(O)cc(C)cc4C(=O)C312 (some centres not stated),28.2µM*,?,?,nt
Clc1ccc(-c2csc3ncnc(Sc4nnnn4C4CC4)c23)cc1,-0.2%,nt,?,nt
c1ccc(CCN2CCCCC2)cc1,nt,nt,2.0%,nt
O=C1/C(=C\c2ccccc2)C[C@@]2(O)[C@H]3Cc4ccc(O)c5c4[C@@]2(CCN3CC2CC2)[C@H]1O5,nt,nt,nt,-0.1%
Cc1cc(C(C#N)c2ccc(Cl)cc2)c(Cl)cc1NC(=O)c1cc(I)cc(I)c1O (configuration not stated),14.1µM*,-1.2%,-1.0%,nt
CCc1ccc(-n2c(=O)c3sc4ccccc4c3n(CC(=O)NC3CCCC3)c2=O)cc1,4.8%,-23.6%,-1.1%,?
O=C(/C=C/c1ccc2c(c1)OCO2)c1c(O)n(CCc2ccccc2)c(=O)[nH]c1=O,-2.4%,?,-20.0%,-3.1%
CCc1nc2ccc(Br)cc2c(=O)n1-c1ccccc1C(F)(F)F,5.3%,5.5%,-0.7%,nt
O=c1c2ccccc2nc(/C=C/c2ccc(O)cc2)n1-c1ccc(O)cc1,12.9%,?,?,nt
